Results reported in PubChem BioAssay (Tox21).
Results filed as inconclusive are left out. Some compounds were tested as several samples or in several runs, with calls that do not always agree. The source made the active and inactive calls. The call rests on the fitted dose curve.

How the values were obtained:
[1] = biological target: Acetylcholinesterase (Homo sapiens) (UniProt P22303); assay: Acetylcholinesterase (AChE) small molecule antagonists: colormetric cell-based qHTS assay (AID 1347395); further: nearly all actives have a fitted effect of over 30% in size; further: potency means the concentration at half of the fitted maximal effect
Acetylcholinesterase (Homo sapiens), sequence (P22303 whole entry, looked up): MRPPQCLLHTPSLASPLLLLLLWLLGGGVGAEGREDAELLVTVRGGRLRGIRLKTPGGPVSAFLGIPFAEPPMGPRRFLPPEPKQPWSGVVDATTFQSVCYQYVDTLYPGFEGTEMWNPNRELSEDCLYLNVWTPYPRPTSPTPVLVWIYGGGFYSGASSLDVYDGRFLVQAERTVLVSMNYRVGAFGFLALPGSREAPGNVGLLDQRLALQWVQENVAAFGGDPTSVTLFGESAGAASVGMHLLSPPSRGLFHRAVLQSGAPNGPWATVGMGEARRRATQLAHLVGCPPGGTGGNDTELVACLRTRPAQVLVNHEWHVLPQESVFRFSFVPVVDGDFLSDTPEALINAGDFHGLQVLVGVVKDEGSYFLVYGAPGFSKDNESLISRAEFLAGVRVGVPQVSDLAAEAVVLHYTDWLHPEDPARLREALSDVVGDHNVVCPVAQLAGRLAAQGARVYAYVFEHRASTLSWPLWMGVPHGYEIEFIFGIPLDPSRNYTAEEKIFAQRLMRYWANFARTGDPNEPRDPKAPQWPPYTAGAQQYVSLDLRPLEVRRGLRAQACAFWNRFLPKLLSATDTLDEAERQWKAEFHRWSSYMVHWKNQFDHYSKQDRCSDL
Procedure, shortened: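 SH-SY5Y cells attached overnight, exposed to compound 30 min at 37 C, then given DTNB/acetylthiocholine; after 90 min at 37 C, colorimetric thiocholine read gives cellular AChE activity.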

[2] = biological target: Acetylcholinesterase (Homo sapiens) (UniProt P22303); assay: Acetylcholinesterase (AChE) small molecule antagonists: enzyme-based qHTS assay (AID 1347397); details: Potency: AChE enzyme activity inhibition; outcome: AChE enzyme activity inhibition; further: nearly all actives have a fitted effect of over 55% in size; further: potency means the concentration at half of the fitted maximal effect
Procedure, shortened: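 Enzyme inhibition was scored from DTNB-detected thiocholine formed by recombinant human AChE acting on acetylthiocholine. The 30 min compound preincubation and 10 min substrate reaction were both run at room temperature, with DMSO as vehicle control.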

[3] = biological target: Acetylcholinesterase (Homo sapiens) (UniProt P22303); assay: Acetylcholinesterase (AChE) small molecule antagonists: fluorescence cell-based qHTS assay (AID 1347398); details: Potency: AChE activity; outcome: AChE activity; further: nearly all actives have a fitted effect of over 50% in size; further: potency means the concentration at half of the fitted maximal effect
Procedure, shortened: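 Endogenous acetylcholinesterase of SH-SY5Y neuroblastoma cells is measured in situ. After overnight attachment and 30 min compound exposure, cells receive acetylthiocholine and Thiolite Green; fluorescence is read after 40 min at room temperature.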

[4] = biological target: Acetylcholinesterase (Homo sapiens) (UniProt P22303); assay: Acetylcholinesterase (AChE) small molecule antagonists: enzyme-based qHTS assay with human liver microsomes (AID 1347399); details: Potency: qHTS inhibition; outcome: qHTS inhibition; further: nearly all actives have a fitted effect of over 60% in size
Procedure, shortened: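 Recombinant human AChE (50 mU/mL in the enzyme mix) and human liver microsomes (0.25 mg/mL final) were preincubated with compound and NADPH (0.25 mg/mL final) for 30 min at 37 C. Acetylthiocholine/DTNB was then added; thiocholine was read colorimetrically after 10 min at room temperature.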

Measured: Potency

CCCCCC=O
inactive: [1] | [2] | [3] | [4]

CC(C)Nc1cccnc1N1CCN(C(=O)c2cc3cc(NS(C)(=O)=O)ccc3[nH]2)CC1
inactive: [1] | [2] | [3] | [4]

Oc1c(Cl)cc(Cl)c(Cl)c1Cl
inactive: [1] | [2] | [3] | [4]

O=C(O)c1ccc(S(=O)(=O)O)cc1C(=O)O
inactive: [1] | [2] | [3] | [4]

CN1C[C@H](C(=O)N[C@]2(C)O[C@@]3(O)[C@@H]4CCCN4C(=O)[C@H](Cc4ccccc4)N3C2=O)C[C@@H]2c3cccc4[nH]cc(c34)C[C@H]21
inactive: [4]
active: [1] 19.5 µM | [2] 30.9 µM | [3] 8.71 µM

CN1C(CSCC(F)(F)F)Nc2cc(Cl)c(S(N)(=O)=O)cc2S1(=O)=O (stereo not given)
inactive: [1] | [2] | [3] | [4]

C1CCC(SSC2CCCCC2)CC1
inactive: [1] | [2] | [3] | [4]

CN1C(=O)c2ccccc2C1=O
inactive: [1] | [2] | [3] | [4]

O=Cc1cccc([N+](=O)[O-])c1
inactive: [1] | [2] | [3] | [4]

CN1C(=O)N(C)C(O)C1O (stereo not given)
inactive: [1] | [2] | [3] | [4]

Nc1nc(=S)c2[nH]cnc2[nH]1
21.9 µM (active) and inactive: [1]
inactive: [2] | [3] | [4]

O=C(O)CCCCCCCCCCCC(=O)O
inactive: [1] | [2] | [3] | [4]

IC(I)I
inactive: [1] | [2] | [3] | [4]

O=S1(=O)OC(c2ccc(O)cc2)(c2ccc(O)cc2)c2ccccc21
inactive: [1] | [2] | [3] | [4]

O=C(O)c1ccccc1C(=O)OCc1ccccc1
inactive: [1] | [2] | [3] | [4]

CC(=O)CC(C)(C)C1CCCCC1
inactive: [1] | [2] | [3] | [4]

Brc1ccccn1
inactive: [1] | [2] | [3] | [4]

CCC(CC)(CC(=O)Nc1cccc(/C=C/c2nc(C3CCC3)cs2)c1)C(=O)O
inactive: [1] | [2] | [3] | [4]

O=Cc1ccccc1C=O
inactive: [1] | [2] | [3] | [4]

CCN(CC)CC(=O)Oc1ccc(NC(C)=O)cc1
inactive: [1] | [2] | [3] | [4]

CCN(CC)c1ccc(C(=C2C=CC(=[N+](CC)CC)C=C2)c2ccc(S(=O)(=O)O)cc2S(=O)(=O)[O-])cc1
inactive: [1] | [2] | [3] | [4]

CCCC(C)CCC(C)=O (stereo not given)
inactive: [1] | [2] | [3] | [4]

CCCCC(=O)O[C@]1(C(=O)CO)CC[C@H]2[C@@H]3CCC4=CC(=O)CC[C@]4(C)[C@H]3[C@@H](O)C[C@@]21C
inactive: [1] | [2] | [3] | [4]

CCCCOC(=O)c1ccccc1
inactive: [1] | [2] | [3] | [4]

O=[N+]([O-])c1ccc(Oc2ccc([N+](=O)[O-])cc2)cc1
inactive: [1] | [2] | [3] | [4]

CC(C)(C)C(=O)c1ccccc1
inactive: [1] | [2] | [3] | [4]

CCCCC/C(C=O)=C\c1ccccc1
inactive: [1] | [2] | [3] | [4]

ClC/C=C\CCl
inactive: [1] | [2] | [3] | [4]

CCOC(=O)C1=NOC(c2ccccc2)(c2ccccc2)C1
inactive: [1] | [2] | [3] | [4]

CCCCCCCC(OC)OC
inactive: [1] | [2] | [3] | [4]

CCCCOC(=O)CC(CC(=O)OCCCC)(OC(C)=O)C(=O)OCCCC
inactive: [1] | [2] | [3] | [4]

COc1cccc(N(C)C(=S)Oc2ccc3c(c2)CCCC3)n1
inactive: [1] | [2] | [3] | [4]

CCOC(=O)CC(O)(CC(=O)OCC)C(=O)OCC
inactive: [1] | [2] | [3] | [4]

Cc1c(F)c(N2CCNC(C)C2)cc2c1c(=O)c(C(=O)O)cn2C1CC1 (stereo not given)
inactive: [1] | [2] | [3] | [4]

F[Si-2](F)(F)(F)(F)F
inactive: [1] | [2] | [3] | [4]

CC(=O)OC1CCC(C(C)(C)C)CC1 (stereo not given)
inactive: [1] | [2] | [3] | [4]

CN1CCN(N)CC1
inactive: [1] | [2] | [3] | [4]

C[C@]12C[C@H](O)[C@H]3[C@@H](CCC4=CC(=O)CC[C@@]43C)[C@@H]1CC[C@@H]2C(=O)CO
inactive: [1] | [2] | [3] | [4]

CC(CCc1ccc(O)cc1)NCCc1ccc(O)c(O)c1 (stereo not given)
inactive: [1] | [2] | [3] | [4]

Nc1ccc(S(=O)(=O)O)cc1
inactive: [1] | [2] | [3] | [4]

Cc1ccccc1OCC1CO1 (stereo not given)
inactive: [1] | [2] | [3] | [4]

Oc1ccc(-c2ccccc2)c(Cl)c1
inactive: [1] | [2] | [3] | [4]

CC(C)CCCCCCOC(=O)C1CCCCC1C(=O)OCCCCCCC(C)C (stereo not given)
inactive: [1] | [2] | [3] | [4]

O=C(O)CCc1nc2ccccc2[nH]1
inactive: [1] | [2] | [3] | [4]

NC(=O)c1ccccc1O
inactive: [1] | [2] | [3] | [4]

CC(C)=CCC[C@@](C)(O)[C@H]1CC=C(C)CC1
inactive: [1] | [2] | [3] | [4]

CCCCCCC(C)O (stereo not given)
inactive: [1] | [2] | [3] | [4]

O=C(O)c1cc(N=Nc2ccc(S(=O)(=O)Nc3ccccn3)cc2)ccc1O
inactive: [1] | [2] | [3] | [4]

COc1c2ccoc2cc2oc(=O)ccc12
inactive: [1] | [2] | [3] | [4]

CCC(=O)Nc1ccc(O)cc1
inactive: [1] | [2] | [3] | [4]

CCCCCCCCCCCCOCC1CO1 (stereo not given)
inactive: [1] | [2] | [3] | [4]

CCC(COC(=O)CCS)(COC(=O)CCS)COC(=O)CCS
inactive: [1] | [2] | [3] | [4]

CCCCCCCC(=O)OC
inactive: [1] | [2] | [3] | [4]

OCCO
inactive: [1] | [2] | [3] | [4]

CCCCCCCCCCCC(=O)OC[C@@H](O)[C@H]1OC[C@H](OCCO)[C@H]1OCCO
inactive: [1] | [2] | [3] | [4]

N/C(=N\N=C\c1ccc(Cl)cc1)N/N=C/c1ccc(Cl)cc1
inactive: [1] | [2] | [3] | [4]

CCC(C(=O)OCCN1CCOC(c2ccccc2)C1C)c1ccccc1 (stereo not given)
inactive: [1] | [2] | [3] | [4]

OC[C@H]1O[C@@H]2O[C@H]3[C@H](O)[C@@H](O)[C@@H](O[C@H]4[C@H](O)[C@@H](O)[C@@H](O[C@H]5[C@H](O)[C@@H](O)[C@@H](O[C@H]6[C@H](O)[C@@H](O)[C@@H](O[C@H]7[C@H](O)[C@@H](O)[C@@H](O[C@H]1[C@H](O)[C@H]2O)O[C@@H]7CO)O[C@@H]6CO)O[C@@H]5CO)O[C@@H]4CO)O[C@@H]3CO
inactive: [1] | [2] | [3] | [4]

CCCCN1C(=O)c2ccccc2C1=O
inactive: [1] | [2] | [3] | [4]

Cc1oc(-c2ccccc2)nc1CCOc1cccc2c1ccn2CCC(=O)O
inactive: [1] | [2] | [3] | [4]
